# In PubChem BioAssay (NCI):
# Compounds without any hit were thinned out: in the full panel of roughly 83,000, 20% have a hit.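 Plates (96-well) were seeded with cells, treated with compound at one concentration, and incubated for 48 hours before percent growth was determined.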 The source made the active and inactive calls. The calls were made as follows: active = growth percent below 10; inactive = the rest.
# Test system: HL-60(TB) leukemia
# Assay: NCI-60 one-dose screen, 48 h (100 = growth as untreated, 0 = no growth, -100 = all killed)
# Conditions: 10 µM unless noted
row,SMILES,growth
1,C=C1CC[C@@H]2[C@](C)(COC(C)=O)[C@H](OC(C)=O)CC[C@@]2(C)[C@@H]1CC(NCc1ccc(F)cc1)C1=CCOC1=O (stereo not given in full),-9.52% (active)
2,COc1ccc(OC)c(Nc2nnc(-c3ccc(O)c(OC)c3)o2)c1,87.3% (inactive)
3,COc1ccc2c(c1)cn1c3ccc(OC)cc3[nH]c(=O)c21,-53.8% (active)
4,O=C1CCC(N2C(=O)c3cccc(NCCCCCCOc4ccc(Nc5nccc(Nc6ccccc6)n5)cc4)c3C2=O)C(=O)N1 (stereo not given),87.2% (inactive)
5,O=C1NCCN1/N=C/c1c(Cl)nc2n1CCS2,72.2% (inactive)
6,COc1ccc(NS(=O)(=O)c2ccc(-c3cnc(C4CC4)o3)cc2)cc1,76.3% (inactive)
7,COc1ccc(-c2nnc(SCC(=O)N3CCN(c4cc5c(cc4F)c(=O)c(C(=O)O)cn5C4CC4)CC3)o2)cc1OC,66.8% (inactive)
8,CCOC(=O)C1(CC(C)C)CCOC1=O (stereo not given),96.9% (inactive)
9,COc1ccc(C(=O)NC(=O)Nc2ccc3c(c2)NC(=O)/C3=C\c2[nH]c(C)c(C(=O)O)c2C)c(F)c1,80.8% (inactive)
10,NCCNc1nc2ccccc2c2c(=O)c3cc(F)cc(Cl)c3sc12,-42.8% (active)
11,Cc1ccc(S(=O)(=O)NCN2C(=O)c3ccccc3C2=O)cc1,106% (inactive)
12,Ic1ccc(OCCCCn2ccnc2)cc1,3.58% (active)
13,COc1ccccc1CNCCCN1C(=O)c2ccc3c4c(ccc(c24)C1=O)C(=O)N(CCCNCCNCCCN)C3=O,0.848% (active)
14,NC1CCC(Nc2nc(NCc3ccc(-c4ccccc4O)nc3)c3ncn(C4CCCC4)c3n2)CC1 (stereo not given),-41.8% (active)
15,O=C(O)CCCC(=O)O,99% (inactive)
16,COc1cc(/C=N/NC(=O)Cn2c(C(C)C)nc3ccccc32)ccc1O,85.2% (inactive)
17,CCOC(=O)c1ccc[nH]1,79.7% (inactive)
18,CC1(C)CC(=O)C2=C(C1)Nc1cc3c(cc1C2c1ccc(F)cc1)OCO3 (stereo not given),90.2% (inactive)
19,CN(Cc1ccccc1)Cc1ccc([N+](=O)[O-])cc1I,85% (inactive)
20,CC(C)(C)OC(=O)N1Cc2cc3ccccc3nc2C1CO (stereo not given),92.8% (inactive)

row,SMILES,growth
1,COc1cc(/C=N/NC(=O)c2ccccc2Nc2cccc(C(F)(F)F)c2)cc(OC)c1OC,-5.58% (active)
2,CC(C)=CC/C=C(/C)[C@H]1CC[C@]2(C)[C@@H]1CC[C@@H]1[C@@]3(C)CCCNC(C)(C)[C@@H]3CC[C@]12C,-35.8% [100 µM] (active)
3,CCC1(C)OC(=O)NC1=O (stereo not given),112% (inactive)
4,CC(=O)N(C(C)=O)c1ccc(C)cc1,92.9% (inactive)
5,CCOC(=O)C/C(=C\c1ccccc1)C(C)=O,98.5% (inactive)
6,O=c1ccc2c(ccc3ncccc32)o1,88.8% (inactive)
7,Cc1ccc2c(n1)C(=O)C(Cl)=C(Nc1ccccc1C(C)C)C2=O,-15.3% (active)
8,O=C(N/N=C/c1c[nH]c2ccccc12)c1cc(-c2ccccc2)on1,73.4% (inactive)
9,Cc1ccc(-c2nc3nc(-c4ccccc4)nc(N4CCCNCC4)c3o2)cc1,-69.8% (active)
10,COc1cccc(-c2nc3sccn3c2-c2ccnc(NCCNS(=O)(=O)c3cccc(Cl)c3)c2)c1,15.6% (inactive)
11,CN(C)CCCC1(c2ccc(F)cc2)OCc2cc(-c3cc4ccccc4s3)ccc21 (stereo not given),22.3% (inactive)
12,O=C(CN1C(=O)S/C(=C\c2ccccc2)C1=O)Nc1ncc(Cc2ccccc2Cl)s1,95.1% (inactive)
13,COc1ccc(/C=C(\C#N)c2cc3ccccc3[nH]2)cc1,14.8% (inactive)
14,O=CC(OC(=O)c1ccccc1)C(OC(=O)c1ccccc1)C(COC(c1ccccc1)(c1ccccc1)c1ccccc1)OC(=O)c1ccccc1 (stereo not given),-12.3% (active)
15,CN=C(N)N/N=C(\C)c1ccc2c(c1)Cc1ccccc1-2,-50.3% (active)
16,O=C(CSc1nnc(Cc2ccccc2Nc2c(Cl)cccc2Cl)n1-c1ccccc1)N1N=C(c2ccc3ccccc3c2)CC1c1ccc(Cl)cc1 (stereo not given),98% (inactive)
17,Cc1ccc(NC(=O)c2ccc(Nc3ncnc4c3cnn4-c3cccc(F)c3)cc2)cc1,90.2% (inactive)
18,CCc1ccc(-c2nnc(COc3ccc(-c4nc5ccccc5[nH]4)cc3OC)o2)cc1,78.4% (inactive)
19,O=C(N/N=C/c1ccc(Cl)cc1)c1[nH]c2ccc(Cl)cc2c1-c1ccccc1,13% (inactive)
20,CCc1ccc(C2=C/C(=C/c3ccccc3)C(=O)N2CCc2ccc(S(N)(=O)=O)cc2)cc1,100% (inactive)
